Results as given in PubChem BioAssay (Tox21).
Several values for one entry are separate records, joined by “and”; a condition that tells them apart may be missing. Equal values may be shown once. Records with an inconclusive call do not appear. Some compounds were tested as several samples or in several runs, with calls that do not always agree. Activity calls are given as the source filed them. Unless noted, calls come from the whole dose curve.

Tests used:
[1] = qHTS assay to identify small molecule agonists of the sonic hedgehog signaling (Shh) pathway (AID 1259368);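 note: NIH/3T3-derived 3T3Gli1-Luc cells carrying a stable Gli1-driven firefly luciferase reporter; series mostly up to about 92 µM; nearly all actives have a fitted effect of over 15% in size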
Outline: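 Cells of a mouse NIH/3T3 clone stably expressing luciferase under the Gli1 transcriptional response element are exposed to test chemicals for 24 hr at 37 C. Pathway activation is detected as a rise in luminescence.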

[2] = qHTS assay to identify small molecule antagonists of the sonic hedgehog signaling (Shh) pathway (AID 1259369); note: nearly all actives have a fitted effect of over 45% in size; note: potency is the fitted concentration of half-maximal effect
Outline: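 Cells are plated and held 4hr at 37 C, compounds (DMSO) are pinned in, conditioned medium is added to stimulate the pathway, and after 24hr luciferase reagent is added for 30min before luminescence is read.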

[3] = biological target: Estrogen receptor beta (Homo sapiens) (UniProt Q92731); assay: qHTS assay to identify small molecule agonists of the estrogen receptor beta (ER-beta) signaling pathway (AID 1259377; active = well fitted activation curve with a large enough effect in the signal ratio in the repeat runs, not every such curve was filed as active; the % refers to the signal ratio)
Outline: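 ER-beta-UAS-bla HEK293T cells in medium with 2% charcoal-stripped FBS were exposed to compounds for 16 h at 37C. Beta-lactamase reporter activity was read as fluorescence after 2 h with LiveBLAzer B/G FRET substrate at room temperature.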

[4] = biological target: Estrogen receptor beta (Homo sapiens) (UniProt Q92731); assay: qHTS assay to identify small molecule antagonists of the estrogen receptor beta (ER-beta) signaling pathway (AID 1259378; active = well fitted inhibition curve with a large enough effect in the signal ratio in the repeat runs, not every such curve was filed as active; the % refers to the signal ratio)
Outline: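 Antagonist mode: compounds added to beta-lactamase reporter HEK293T ER-beta-UAS cells stimulated with E2 (1nM final), 16 hr at 37C. LiveBLAzer B/G FRET substrate, 2 hours room temperature, fluorescence read-out.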

[5] = qHTS assay to identify small molecule agonists of the estrogen receptor beta (ER-beta) signaling pathway - cell viability counter screen (AID 1259380; active = well fitted curve in the direction sought with a large enough effect in the repeat runs; an effect the other way counts as inactive or inconclusive; note: nearly all actives have a fitted effect of over 30% in size; note: potency is the fitted concentration of half-maximal effect)
Outline: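 Cytotoxicity is measured in parallel with the reporter screen: after 16 hr compound exposure at 37C and a 2 hr LiveBLAzer step, CellTiter-Glo is added to the same ER-beta-UAS-bla HEK293T wells and luminescence read after 30 min.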

[6] = qHTS assay to identify small molecule antagonists of the estrogen receptor beta (ER-beta) signaling pathway - cell viability counter screen (AID 1259382; active = well fitted curve in the direction sought with a large enough effect in the repeat runs; an effect the other way counts as inactive or inconclusive;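 note: HEK293T cells carrying ER-beta-UAS-bla reporter stimulated with estradiol; series mostly up to about 92 µM; nearly all actives have a fitted effect of over 55% in size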)
Outline: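 Cytotoxicity counter screen multiplexed with the beta-lactamase antagonist assay: GripTite HEK293T ER-beta-bla cells were treated 16 hr with test chemicals in the presence of 1nM 17-beta-estradiol, and viability was measured by CellTiter-Glo.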

[7] = biological target: Estrogen receptor (Homo sapiens) (UniProt P03372); assay: qHTS assay to identify small molecule agonists of the estrogen receptor alpha (ER-alpha) signaling pathway in the presence of an antagonist (AID 1259383); note: top concentration of the series differs between compounds; nearly all actives have a fitted effect of over 15% in size
Outline: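 Agonist-mode confirmation in the presence of the ER antagonist ICI-182,780 at 10.0nM final. Breast-derived VM7Luc4E2 reporter cells were exposed to compounds for 22hr, and ERE-driven luciferase was quantified by luminescence.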

[8] = qHTS assay to identify small molecule agonists of the estrogen receptor alpha (ER-alpha) signaling pathway in the presence of an antagonist - cell viability counter screen (AID 1259386; active = well fitted curve in the direction sought with a large enough effect in the repeat runs; an effect the other way counts as inactive or inconclusive;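 note: series mostly up to about 92 µM; cells exposed to compounds for 22 h at 37 °C before the viability read; nearly all actives have a fitted effect of over 30% in size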)
Outline: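 Cytotoxicity was measured in parallel with the ERE-luciferase agonist screen, in the same wells. The cells were VM7Luc4E2, which endogenously express ER-alpha, and treatment was with compounds plus 10.0nM ICI-182,780 for 22hr.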

[9] = biological target: Progesterone receptor (Homo sapiens) (UniProt P06401); assay: qHTS assay to identify small molecule agonists of the progesterone receptor (PR) signaling pathway (AID 1346784); note: nearly all actives have a fitted effect of over 30% in size
Outline: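 PR-UAS-bla HEK 293T cells (beta-lactamase reporter under UAS) in 2% charcoal-stripped FBS, dosed with 23 nL compound after 6 hr, incubated 16hr at 37C. LiveBLAzer B/G FRET substrate added, fluorescence read after 2 hours.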

[10] = biological target: Progesterone receptor (Homo sapiens) (UniProt P06401); assay: qHTS assay to identify small molecule antagonists of the progesterone receptor (PR) signaling pathway (AID 1346795; active = well fitted inhibition curve with a large enough effect in the signal ratio in the repeat runs, not every such curve was filed as active; the % refers to the signal ratio; note: potency is the fitted concentration of half-maximal effect)
Outline: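 PR-UAS-bla HEK293T cells with beta-lactamase reporter under UAS control, in 2% charcoal-stripped FBS, treated with compounds plus 1 nM promegestone (R5020, final) for 16 hr at 37C. Read-out: FRET beta-lactamase substrate fluorescence after 2 hr at room temperature.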

[11] = qHTS assay to identify small molecule antagonists of the progesterone receptor (PR) signaling pathway - cell viability counter screen (AID 1346798; active = well fitted curve in the direction sought with a large enough effect in the repeat runs; an effect the other way counts as inactive or inconclusive; note: series mostly up to about 92 µM; nearly all actives have a fitted effect of over 50% in size)
Outline: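 PR-UAS-bla HEK293T cells, 3,000/well in 2% charcoal-stripped FBS medium, dosed with compounds plus R5020 agonist and incubated 16 h at 37C. Viability then measured in the same wells by CellTiter-Glo luminescence after 30 min at RT.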

[12] = qHTS assay to identify small molecule agonists of the progesterone receptor (PR) signaling pathway - cell viability counter screen (AID 1346799); note: nearly all actives have a fitted effect of over 45% in size
Outline: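 Counter screen in the PR-UAS-bla HEK293T wells (2% charcoal-stripped FBS, 16 h compound exposure at 37 C) after the bla read. CellTiter-Glo added, 30 min at room temperature, luminescence read as cell viability.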

[13] = qHTS assay to identify small molecule antagonists of the TGF-beta/Smad signaling pathway - cell viability counter screen (AID 1346824; active = well fitted curve in the direction sought with a large enough effect in the repeat runs; an effect the other way counts as inactive or inconclusive; note: nearly all actives have a fitted effect of over 50% in size)
Outline: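 Cytotoxicity counter-screen run in the same wells as the beta-lactamase Smad reporter read: CellTiter-Glo luminescence after 30 min at room temperature. HEK 293T SBE-bla cells had 5 hr compound exposure at 37 C with TGF-beta1 (0.25 ng/mL stock).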

[14] = qHTS assay to identify small molecule agonists of the TGF-beta/Smad signaling pathway - cell viability counter screen (AID 1346829; active = well fitted curve in the direction sought with a large enough effect in the repeat runs; an effect the other way counts as inactive or inconclusive; note: top concentration of the series differs between compounds; nearly all actives have a fitted effect of over 45% in size)
Outline: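 Luminescence from CellTiter-Glo, read after a 30 min room-temperature incubation, gives cell viability of SBE-bla HEK 293T cells treated 5 hr with compounds at 37 C.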

[15] = qHTS assay to identify small molecule agonists of the TGF-beta/Smad signaling pathway (AID 1346859; active = well fitted activation curve with a large enough effect in the signal ratio in the repeat runs, not every such curve was filed as active; the % refers to the signal ratio; note: series mostly up to about 77 µM)
Outline: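 SBE-bla HEK293T cells plated overnight, then compound exposure for 5 h at 37 C. Beta-lactamase reporter read with LiveBLAzer B/G FRET substrate after 2 h at room temperature, fluorescence at 405 nm excitation, 460/530 nm emission.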

[16] = biological target: Androgen receptor (Homo sapiens) (UniProt P10275); assay: qHTS assay to identify small molecule agonists of the androgen receptor (AR) signaling pathway in the presence of an antagonist (AID 1259381); note: nearly all actives have a fitted effect of over 15% in size
Outline: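 Agonist-mode confirmation screen: human MDA-kb2 cells stably expressing luciferase under an MMTV promoter bearing AR and GR response elements, co-treated with 3.0uM nilutamide (final). Luminescence measured after 16hr compound incubation.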

[17] = qHTS assay to identify small molecule agonists or antagonists of the thyroid stimulating hormone receptor (TSHR) signaling pathway - wild type cell line counter screen (AID 1259384)
Outline: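 Counter screen in untransfected Hek293: compounds (15-point titration, triplicate) plus phosphodiesterase inhibitor Ro20-1724 added after 18 h plating; 30 min RT. Intracellular cAMP via competitive d2/cryptate immunoassay, 1 h incubation.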

[18] = biological target: Thyrotropin receptor (Homo sapiens) (UniProt P16473); assay: qHTS assay to identify small molecule antagonists of the thyroid stimulating hormone receptor (TSHR) signaling pathway (AID 1259385); note: nearly all actives have a fitted effect of over 20% in size
Outline: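 Antagonist mode: compound-treated TSHR-expressing HEK293 cells were stimulated with 1.5 ng/mL TSH (final) in presence of Ro20-1724 for 30 min at RT. HTRF cAMP detection after 1 h; each compound tested at 15 concentrations, triplicate.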

[19] = biological target: Thyrotropin-releasing hormone receptor (Homo sapiens) (UniProt P34981); assay: qHTS assay to identify small molecule antagonists of the thyrotropin-releasing hormone receptor (TRHR) signaling pathway (AID 1346877; active = well fitted inhibition curve with a large enough effect in the repeat runs, not every such curve was filed as active; note: series mostly up to about 51 µM)
Outline: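 Antagonism is measured as suppression of the calcium response to 1 nM TRH in TRHR-HEK293 cells that have been dye-loaded for 2 h at 37 °C after overnight plating. Each compound is tested at 15 concentrations in triplicate.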

[20] = qHTS assay to identify small molecule agonists of the androgen receptor (AR) signaling pathway in the presence of an antagonist - cell viability counter screen (AID 1259379; active = well fitted curve in the direction sought with a large enough effect in the repeat runs; an effect the other way counts as inactive or inconclusive;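 note: MDA-kb2 human breast cancer cells carrying an MMTV luciferase reporter; series mostly up to about 92 µM; nearly all actives have a fitted effect of over 25% in size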)
Outline: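 Cytotoxicity is assessed by CellTiter-Fluor in MDA-kb2 cells carrying an MMTV-driven luciferase reporter. Cells receive 3.0uM nilutamide plus compounds at 15 concentrations and incubate 16 hr at 37C without CO2 before fluorescence reading.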

Measured: Potency

Sequence of Thyrotropin-releasing hormone receptor (Homo sapiens) (P34981 whole entry, looked up): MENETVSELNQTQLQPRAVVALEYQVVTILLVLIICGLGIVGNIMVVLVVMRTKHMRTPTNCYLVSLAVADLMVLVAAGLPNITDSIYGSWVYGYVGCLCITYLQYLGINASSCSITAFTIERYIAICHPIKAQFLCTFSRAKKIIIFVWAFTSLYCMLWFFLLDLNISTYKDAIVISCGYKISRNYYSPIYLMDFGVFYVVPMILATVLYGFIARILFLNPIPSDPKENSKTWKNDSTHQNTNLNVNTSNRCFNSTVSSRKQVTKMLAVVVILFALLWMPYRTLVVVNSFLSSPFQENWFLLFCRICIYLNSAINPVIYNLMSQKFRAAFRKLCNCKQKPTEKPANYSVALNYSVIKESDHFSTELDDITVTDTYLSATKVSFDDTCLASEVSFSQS
Sequence of Progesterone receptor (Homo sapiens) (P06401 whole entry, looked up): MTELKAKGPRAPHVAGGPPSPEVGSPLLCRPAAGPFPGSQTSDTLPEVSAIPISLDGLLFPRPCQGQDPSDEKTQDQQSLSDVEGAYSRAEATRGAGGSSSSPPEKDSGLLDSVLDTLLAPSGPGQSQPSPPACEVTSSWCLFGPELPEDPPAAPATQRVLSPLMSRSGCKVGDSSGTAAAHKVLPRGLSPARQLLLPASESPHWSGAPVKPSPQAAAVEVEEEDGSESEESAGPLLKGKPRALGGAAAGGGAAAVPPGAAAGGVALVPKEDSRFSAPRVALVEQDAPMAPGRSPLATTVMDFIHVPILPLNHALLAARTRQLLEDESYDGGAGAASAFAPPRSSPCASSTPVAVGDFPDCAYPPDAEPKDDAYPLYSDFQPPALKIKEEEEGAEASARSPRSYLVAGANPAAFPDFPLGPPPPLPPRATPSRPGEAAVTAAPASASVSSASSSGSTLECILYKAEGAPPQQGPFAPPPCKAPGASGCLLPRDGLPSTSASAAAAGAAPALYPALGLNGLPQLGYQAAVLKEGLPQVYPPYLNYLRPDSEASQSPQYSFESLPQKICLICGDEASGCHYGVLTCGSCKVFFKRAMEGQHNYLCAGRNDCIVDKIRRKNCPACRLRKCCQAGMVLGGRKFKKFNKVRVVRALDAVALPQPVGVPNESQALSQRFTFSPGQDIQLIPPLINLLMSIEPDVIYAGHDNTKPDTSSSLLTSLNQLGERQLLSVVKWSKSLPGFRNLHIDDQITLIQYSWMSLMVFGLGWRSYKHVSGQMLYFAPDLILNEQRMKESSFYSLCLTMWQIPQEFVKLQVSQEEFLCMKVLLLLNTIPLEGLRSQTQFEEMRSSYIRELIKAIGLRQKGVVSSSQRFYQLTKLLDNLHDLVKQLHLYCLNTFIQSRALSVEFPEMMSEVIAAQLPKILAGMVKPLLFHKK
Sequence of Estrogen receptor (Homo sapiens) (P03372 whole entry, looked up): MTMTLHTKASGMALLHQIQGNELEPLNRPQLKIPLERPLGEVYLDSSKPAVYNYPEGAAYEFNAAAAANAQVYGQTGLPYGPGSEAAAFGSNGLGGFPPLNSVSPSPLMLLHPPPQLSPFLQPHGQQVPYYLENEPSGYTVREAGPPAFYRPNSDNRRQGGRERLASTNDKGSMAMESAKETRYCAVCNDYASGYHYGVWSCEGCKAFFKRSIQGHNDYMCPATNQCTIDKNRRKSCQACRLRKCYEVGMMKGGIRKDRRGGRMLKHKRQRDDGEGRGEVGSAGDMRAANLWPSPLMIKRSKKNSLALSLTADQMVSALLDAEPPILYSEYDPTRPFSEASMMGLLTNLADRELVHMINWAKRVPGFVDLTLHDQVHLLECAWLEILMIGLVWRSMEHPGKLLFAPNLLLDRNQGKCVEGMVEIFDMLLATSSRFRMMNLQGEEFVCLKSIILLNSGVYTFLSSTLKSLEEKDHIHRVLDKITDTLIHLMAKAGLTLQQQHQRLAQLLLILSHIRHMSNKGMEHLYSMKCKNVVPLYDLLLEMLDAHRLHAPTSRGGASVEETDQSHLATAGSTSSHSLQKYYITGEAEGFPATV
Sequence of Estrogen receptor beta (Homo sapiens) (Q92731 whole entry, looked up): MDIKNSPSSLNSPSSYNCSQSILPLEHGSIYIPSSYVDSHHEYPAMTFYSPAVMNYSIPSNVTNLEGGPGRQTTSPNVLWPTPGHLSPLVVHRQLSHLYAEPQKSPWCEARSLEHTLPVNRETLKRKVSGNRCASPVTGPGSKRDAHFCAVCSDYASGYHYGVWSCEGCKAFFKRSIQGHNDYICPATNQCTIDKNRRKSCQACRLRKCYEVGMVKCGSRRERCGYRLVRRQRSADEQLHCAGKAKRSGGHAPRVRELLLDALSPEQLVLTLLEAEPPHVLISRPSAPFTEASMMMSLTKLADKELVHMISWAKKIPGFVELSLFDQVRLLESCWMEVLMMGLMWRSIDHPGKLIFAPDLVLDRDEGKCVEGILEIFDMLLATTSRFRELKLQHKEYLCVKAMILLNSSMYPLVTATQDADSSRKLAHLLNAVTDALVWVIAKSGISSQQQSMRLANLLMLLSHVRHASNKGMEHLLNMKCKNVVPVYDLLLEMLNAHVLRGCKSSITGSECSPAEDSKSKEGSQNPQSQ
Sequence of Androgen receptor (Homo sapiens) (P10275 whole entry, looked up): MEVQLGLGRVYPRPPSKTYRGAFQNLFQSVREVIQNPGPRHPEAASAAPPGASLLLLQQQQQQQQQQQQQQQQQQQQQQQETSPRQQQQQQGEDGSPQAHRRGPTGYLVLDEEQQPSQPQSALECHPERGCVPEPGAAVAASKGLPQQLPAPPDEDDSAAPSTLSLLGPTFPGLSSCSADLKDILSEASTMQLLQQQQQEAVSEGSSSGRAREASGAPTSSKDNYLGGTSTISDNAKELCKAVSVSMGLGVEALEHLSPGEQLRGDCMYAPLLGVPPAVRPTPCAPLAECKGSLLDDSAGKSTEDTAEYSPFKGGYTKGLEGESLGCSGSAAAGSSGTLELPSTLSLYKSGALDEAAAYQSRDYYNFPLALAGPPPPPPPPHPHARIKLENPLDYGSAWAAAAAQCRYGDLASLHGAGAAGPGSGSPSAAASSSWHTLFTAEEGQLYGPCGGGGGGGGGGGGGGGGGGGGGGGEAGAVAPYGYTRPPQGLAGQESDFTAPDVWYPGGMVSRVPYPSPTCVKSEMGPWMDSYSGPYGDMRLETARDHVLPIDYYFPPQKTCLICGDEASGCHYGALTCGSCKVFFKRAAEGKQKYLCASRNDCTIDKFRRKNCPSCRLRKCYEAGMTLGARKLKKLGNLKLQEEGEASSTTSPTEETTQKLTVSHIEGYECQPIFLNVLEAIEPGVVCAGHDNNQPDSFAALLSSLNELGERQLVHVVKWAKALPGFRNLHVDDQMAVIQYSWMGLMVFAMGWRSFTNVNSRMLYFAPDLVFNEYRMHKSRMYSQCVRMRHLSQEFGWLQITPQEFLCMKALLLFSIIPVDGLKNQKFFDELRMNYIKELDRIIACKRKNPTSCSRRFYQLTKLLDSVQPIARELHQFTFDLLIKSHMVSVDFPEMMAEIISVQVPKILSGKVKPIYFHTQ
Sequence of Thyrotropin receptor (Homo sapiens) (P16473 whole entry, looked up): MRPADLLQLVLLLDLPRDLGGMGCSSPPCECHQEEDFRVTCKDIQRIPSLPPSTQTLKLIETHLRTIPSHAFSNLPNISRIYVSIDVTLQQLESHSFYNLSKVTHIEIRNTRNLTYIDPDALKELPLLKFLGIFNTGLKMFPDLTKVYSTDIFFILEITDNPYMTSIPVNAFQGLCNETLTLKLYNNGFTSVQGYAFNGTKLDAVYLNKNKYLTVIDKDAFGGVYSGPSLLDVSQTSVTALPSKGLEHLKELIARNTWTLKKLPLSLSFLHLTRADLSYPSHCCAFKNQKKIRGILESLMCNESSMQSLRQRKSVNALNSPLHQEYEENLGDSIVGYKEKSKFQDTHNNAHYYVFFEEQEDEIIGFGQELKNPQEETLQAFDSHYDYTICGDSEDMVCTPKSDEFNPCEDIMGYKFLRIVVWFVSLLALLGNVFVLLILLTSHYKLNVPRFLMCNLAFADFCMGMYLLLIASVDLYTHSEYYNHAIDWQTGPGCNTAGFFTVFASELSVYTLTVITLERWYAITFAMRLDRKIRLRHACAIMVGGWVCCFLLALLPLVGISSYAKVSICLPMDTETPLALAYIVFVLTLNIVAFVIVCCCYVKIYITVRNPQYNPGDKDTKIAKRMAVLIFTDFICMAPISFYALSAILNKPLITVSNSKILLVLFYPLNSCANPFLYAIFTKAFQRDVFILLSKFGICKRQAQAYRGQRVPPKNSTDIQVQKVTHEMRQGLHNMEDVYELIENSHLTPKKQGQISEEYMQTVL

Cc1cc(Cl)ccc1OC(C)C(=O)O (stereo not given)
not listed: [16] | [17] | [18] | [19] | [20]
inactive: all other assays above

CNC(=O)O/N=C(\SC)C(=O)N(C)C
not listed: [19] | [20]
inactive: all other assays above

C=CC(=O)OCC(CC)CCCC (stereo not given)
not listed: [7] | [16] | [19] | [20]
inactive: all other assays above

C=CC#N
not listed: [16] | [20]
inactive: all other assays above

Cc1cccc(C)c1N
not listed: [16] | [20]
inactive: all other assays above

Clc1cnc(Oc2ccc(Oc3ncc(Cl)cc3Cl)cc2)c(Cl)c1
not listed: [7] | [16] | [19] | [20]
inactive: all other assays above

CCSC(=O)N1CCCCCC1
not listed: [12] | [16] | [19] | [20]
inactive: all other assays above

c1ccc2c(c1)CCCC2
not listed: [20]
inactive: all other assays above

Nc1nc(N)nc(NC2CC2)n1
not listed: [7] | [16] | [20]
inactive: all other assays above

CC[N+](=O)[O-]
not listed: [7] | [16] | [19] | [20]
inactive: all other assays above

Cc1cc(O)ccc1Cl
not listed: [16] | [20]
inactive: all other assays above

CCOc1ccc(N)cc1
not listed: [16] | [20]
inactive: all other assays above

C/C=C/c1ccc2c(c1)OCO2
not listed: [3] | [4] | [7] | [16] | [19] | [20]
inactive: all other assays above

Cc1cccc(N)c1
not listed: [3] | [4] | [16] | [17] | [18] | [20]
inactive: all other assays above

Cc1ccc(N=C=O)cc1N=C=O
34.3 µM (active) and inactive: [5]
not listed: [3] | [4] | [7] | [16] | [17] | [18]
inactive: all other assays above

CNC(=O)Oc1cccc2ccccc12
active: [2] 12.1 µM and 9.44 µM | [10] 27.1 µM and 30.6 µM
not listed: [3] | [4] | [16]
inactive: all other assays above

Sc1ccccc1
not listed: [3] | [4] | [16] | [20]
inactive: all other assays above
